# High-throughput results from PubChem BioAssay.
# This is a sample that favours compounds with a hit; in the whole collection about 0.67% have one here.
# Vc quorum ag: quorum light induction in luxS cqsA deficient V. cholerae. V. cholerae BH1578 lux reporter, luminescence, 6 h. activation, % at 18.7 µM. 350,000 compounds, 0.16% hits. AID 588436; in the data active means activation mostly above about 9.7%, no sharp cut-off
# Sa ugtP lethal: compounds lethal to S. aureus RN4220 ugtP deletion mutant; OD600 growth, 16 h; growth inhibition, % (concentration not given with the values); 330,000 compounds, 0.54% hits; AID 1259309; in the data active means growth inhibition above about 68%;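 further: plate controls were untreated wells for no effect and antibiotic for full effect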
# Sa RN4220 lethal: kills Staphylococcus aureus RN4220 | S. aureus RN4220 growth, OD600, 16 h | 330,000 compounds, 0.33% hits | AID 1259311 | inhibition, % (no concentration beside the values); in the data active means inhibition above about 85%;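 further: plate controls were untreated cells for no effect and reference antibiotic for full effect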
# TcdB inh: TcdB glycohydrolase inhibition. AID 652162. P18177. inhibition, % at 9.99 µM. 350,000 compounds, 0.24% hits. TcdB glycohydrolase enzymatic assay, plate reader; in the data active means inhibition above about 10%
# Active calls of the source: *; i = inactive; / = no result given; + = active, no number.
SMILES,Vc quorum ag,Sa ugtP lethal,Sa RN4220 lethal,TcdB inh
O=C(N/N=C/c1cccc(Oc2ccccc2)c1)c1ccccc1F,0,/,/,2
Nc1nn2c(-c3ccccc3)cc(=O)[nH]c2c1N=Nc1ccc(Br)cc1,i,100*,100*,0
Cc1ccc(-c2cc(-c3ccccc3)cc(-c3ccccc3)[n+]2-c2ccc(C(=O)O)cc2)cc1,-1,4,5,0
CCN1C(=O)C2C(c3ccc(-c4ccc5c(c4)OCO5)c(OC)c3)N[C@@](C)(C(=O)OC)C2C1=O (stereo not given in full),/,-2,2,/
O=C(COc1ccc(Cl)cc1)Nc1nnc(-c2ccc3c(c2)CCCC3)o1,0,96*,100*,3
CC(CC(=O)NC(C)C)=NNC(=O)C(c1ccccc1)c1ccccc1,/,4,2,/
CCOC(=O)C(=O)Cc1nc(OCc2ccccc2)cc(OCc2ccccc2)n1,-1,22,-1,-1
CCOc1ccc2nc(SCc3ccc(OC)cc3)sc2c1,i,90*,7,/
CCOc1cc(C=N/N=C2/NC(=O)C(CC(=O)O)S2)ccc1OCc1ccc(Cl)cc1 (stereo not given),/,2,3,/
Cc1nc(-c2ccc(S(=O)(=O)Nc3ccc(Br)cc3Cl)s2)cs1,1,83,96*,0
Oc1ccc(Cl)c2cccnc12,i,98*,97*,1
CCC1=C(OC(=O)N(CC)CC)N2C(=O)OC(=NCCc3c[nH]c4ccccc34)[C@]2(C)C2C1=CCC1C(=O)N(CC(=O)OC)C(=O)C12 (stereo not given in full),/,-1,9,/
COc1ccccc1C(=O)NC(=S)Nc1ccccc1N1CCCC1,0,/,/,0
CC1CN(C(C)CO)C(=O)c2cc(NC(=O)Nc3cccc4ccccc34)ccc2OC1CN(C)Cc1ccc(-c2ccccc2)cc1 (stereo not given),/,-22,-3,/
CC(=O)C1=NN(c2ccccc2)C2(SC(=Cc3ccccc3)C(=O)N2c2ccccc2)S1 (stereo not given),/,2,1,/
COC(=O)c1ccc(Cn2cc(C(F)(F)F)cc([N+](=O)[O-])c2=O)cc1,+,4,4,0
CCCNC(=O)C[C@H]1CC[C@@H]2[C@H](COc3ccc(NC(=O)c4ccc(Cl)cc4)cc3C(=O)N2C)O1,/,/,/,15*
O=C(CSc1cccc2cccnc12)N/N=C/c1ccc(F)cc1,i,/,/,11*
CN1CCN(c2c(F)cc3c(=O)c(C(=O)O)cn4c3c2OCN4C)CC1,-1,99*,99*,1
Cc1cc(C(=O)CCl)c(C)n1CCc1ccc(F)cc1,-3,-2,21,1
Cc1ccccc1NN=Cc1ccc(C#N)cc1,/,4,4,/
COc1ccc(/C=C/C(=O)OCC(=O)NC2CCCC2)c(OC)c1,i,47,3,-4
Cc1ccc(SC(C)c2nc(-c3ccccc3)no2)cc1 (stereo not given),-1,47,5,/
Cc1noc(-c2ccc(Cl)cc2)c1C(=O)ON=C(N)c1ccc(C(C)(C)C)cc1,/,62,-6,/
CN1CCN(C(=O)C2=CC(c3ccccc3)CC(OCCCCO)O2)CC1 (stereo not given),/,2,6,/
SMILES,Vc quorum ag,Sa ugtP lethal,Sa RN4220 lethal,TcdB inh
CCC(=O)OCC(=O)[C@@]1(OC(=O)CC)C(C)CC2C3CCC4=CC(=O)C=C[C@]4(C)[C@@]3(Cl)C(O)C[C@@]21C (stereo not given in full),/,-6,5,/
COc1ccc(-c2ccc(/C=C3\C(=O)N(c4ccccc4)N=C3c3ccccc3)o2)c([N+](=O)[O-])c1,5,2,-7,/
Cc1cccc(NC(=O)CS(=O)(=O)c2cn(C)c3ccccc23)c1,0,9,4,5
CCOC(=O)C(Cc1nc(OCc2ccccc2)cc(OCc2ccccc2)n1)=NO,-1,87*,-1,1
CCn1c(O)c(C=NNC(=O)c2ccncc2)c(=O)n(CC)c1=S,/,-1,7,/
O=C1CCC=CCC(CC(=O)N(CCO)Cc2ccccc2)C(=O)N2CCCC2CO1 (stereo not given),/,-11,1,/
COc1ccc(C=C2NC(=S)NC2=O)cc1,i,1,-3,1
COC(=O)Cn1c(=NC(=O)c2ccc([N+](=O)[O-])s2)sc2cc(Br)ccc21,/,97*,99*,/
CCOc1cccc(C=NNc2ccc(S(=O)(=O)N(CC)CC)cn2)c1O,/,100*,20,/
Cc1ccc(C)c(OCCC(=O)OCC(=O)NC(=O)NC2CCCC2)c1,i,1,3,1
COc1ccc(C2CC(=O)C=C(c3ccc(Br)c4ccccc34)C2)cc1 (stereo not given),/,13,-3,/
Cc1ccc(NC(=S)NN=C2CCCCc3ccccc32)cc1,/,+,94,/
CCN(c1cccc(C)c1)c1nc2ccsc2c(=O)s1,i,88*,-3,/
CCC(=O)c1ccc2c(c1)OCCO2,-1,5,7,-1
CCn1c(SCC(=O)OC)nnc1-c1ccccc1,0,-2,-1,20*
CC(/C=C/c1ccc2c(c1)OCO2)=NNC(=O)C1COc2ccccc2O1 (stereo not given),/,-2,6,/
O=C(NN=Cc1cccnc1)C1CCCCC1,/,3,14,/
COc1cc(N=Nc2c(C)n(C)n(-c3ccccc3)c2=O)ccc1N,i,12,8,14*
CC(NC(=O)Nc1nnc(C(F)(F)F)s1)(C(F)(F)F)C(F)(F)F,0,83*,74,/
CCc1nnc(NS(=O)(=O)c2ccc(NC(=S)NC(=O)c3ccc(Br)cc3)cc2)s1,-4,86*,29,0
Clc1ccc2c(c1)Nc1ccccc1CC2,-1,89*,6,-1
COC(=O)C1=C(c2c(C)noc2C)CC2CCC1N2C(=O)NCc1ccc(F)cc1 (stereo not given),/,3,6,/
CCn1nc(C)c(C=NNC(=O)Cn2nnnc2N)c1C,/,2,1,/
Cc1ccc(-c2nnc(SCC(=O)NN=Cc3cccs3)n2-c2ccc(C)cc2)cc1,/,2,6,/
Cc1ccc(NC(=S)Nc2ccc(Cl)c(Cl)c2)c(OC(F)F)c1,0,100*,100*,0
SMILES,Vc quorum ag,Sa ugtP lethal,Sa RN4220 lethal,TcdB inh
CCNC(=O)C[C@@H]1CC[C@H]2[C@H](COc3ccc(NC(C)=O)cc3C(=O)N2C)O1,/,/,/,10*
Cc1ccc(Oc2nc3ccccc3n3cccc23)cc1,5,96*,-10,/
COc1ccc(/C=C/C(=O)c2c(O)cc(C)oc2=O)c(OC)c1,i,100*,-16,/
COC(=O)/C=C/C(=O)Nc1ccc(O)c(Cl)c1,0,-4,4,31*
Cc1ccc(NC(=O)/C(=C\c2cccs2)NC(=O)c2ccccc2)cc1,-3,-8,-5,/
COc1ccc(C2(CNC(=O)c3ccc(OC)c([N+](=O)[O-])c3)CCCCC2)cc1OC,1,13,-4,12*
CC(=O)N1CC[C@@H]2[C@@H](CO)Nc3ccc(-c4ccccc4)cc3[C@@H]21,/,/,/,11*
Brc1ccccc1OCCNCc1ccccc1,0,-3,3,1
